Measurements taken from PubChem BioAssay AID1159580 (chemical genetic matrix, 2015).
The whole screen tested about 5,500 compounds, of which about 2,000 (36%) were called active. Inconclusive results (about 18%) are left out. No stated cut-off is given here; in the data, active means normalized growth mostly below about 0.91 (no sharp cut-off); inconclusive means no clear call, values can overlap the other calls; inactive means mostly above about 0.92. The list shows a part of the results.

Assay: chemical genetic growth profiling, strain panel (AID 1159580);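 further: tested at 20 µM; growth read once vehicle control cultures reached saturation at 30 °C; 1 = growth at the plate median or of vehicle wells; lower values mean less growth of the strain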
Settings: growth OD
[1] = S. cerevisiae deletion strains, locus YAL013W, strain DEP1, hits give low values
[2] = S. cerevisiae deletion strains, locus YGR229C, strain SMI1, hits give low values
[3] = S. cerevisiae deletion strains, locus YJR075W, strain HOC1, hits give low values
[4] = S. cerevisiae deletion strains, locus YMR263W, strain SAP30, hits give low values
[5] = S. cerevisiae deletion strains, locus YMR307W, strain GAS1, hits give low values

Measured: normalized growth

CCC(=O)c1ccc2c(c1)N(CC(C)N(C)C)c1ccccc1S2 (configuration not stated)
inactive: [1] 0.983 | S. cerevisiae deletion strains, locus YBR021W, strain FUR4, hits give low values 0.88 | S. cerevisiae deletion strains, locus YBR229C, strain ROT2, hits give low values 0.994 | S. cerevisiae deletion strains, locus YCL029C, strain bik1, hits give low values 1.02 | S. cerevisiae deletion strains, locus YDL035C, strain GPR1, hits give low values 0.979 | S. cerevisiae deletion strains, locus YDL074C, strain BRE1, hits give low values 0.95 | S. cerevisiae deletion strains, locus YDL101C, strain DUN1, hits give low values 0.986 | S. cerevisiae deletion strains, locus YDL134C, strain PPH21, hits give low values 0.96 | S. cerevisiae deletion strains, locus YDL185W, strain tfp1, hits give low values 0.995 | S. cerevisiae deletion strains, locus YDL192W, strain arf1, hits give low values 1.01 | S. cerevisiae deletion strains, locus YDR101C, strain arx1, hits give low values 1.01 | S. cerevisiae deletion strains, locus YDR162C, strain NBP2, hits give low values 0.988 | S. cerevisiae deletion strains, locus YDR318W, strain mcm21, hits give low values 0.994 | S. cerevisiae deletion strains, locus YDR388W, hits give low values 1 | S. cerevisiae deletion strains, locus YDR502C, strain sam2, hits give low values 0.986 | S. cerevisiae deletion strains, locus YEL061C, strain CIN8, hits give low values 0.998 | S. cerevisiae deletion strains, locus YER110C, hits give low values 1.02 | S. cerevisiae deletion strains, locus YER155C, strain BEM2, hits give low values 0.989 | S. cerevisiae deletion strains, locus YER167W, strain BCK2, hits give low values 0.998 | S. cerevisiae deletion strains, locus YGL078C, strain dbp3, hits give low values 1.01 | S. cerevisiae deletion strains, locus YGL086W, strain mad1, hits give low values 0.99 | S. cerevisiae deletion strains, locus YGL248W, strain PDE1, hits give low values 0.966 | S. cerevisiae deletion strains, locus YGR078C, strain PAC10, hits give low values 0.992 | S. cerevisiae deletion strains, locus YGR135W, strain pre9, hits give low values 0.97 | [2] 0.949 | S. cerevisiae deletion strains, locus YGR252W, strain gcn5, hits give low values 0.806 | S. cerevisiae deletion strains, locus YHR030C, strain SLT2, hits give low values 0.997 | S. cerevisiae deletion strains, locus YHR079C, strain IRE1 (second series), hits give low values 1.01 | S. cerevisiae deletion strains, locus YHR094C, strain hxt1, hits give low values 1.02 | S. cerevisiae deletion strains, locus YHR129C, strain ARP1, hits give low values 0.993 | S. cerevisiae deletion strains, locus YHR200W, strain rpn10, hits give low values 1 | S. cerevisiae deletion strains, locus YIL066C, strain RNR3, hits give low values 0.985 | S. cerevisiae deletion strains, locus YIL073C, strain SPO22, hits give low values 1.01 | S. cerevisiae deletion strains, locus YIL125W, strain kgd1, hits give low values 1.01 | S. cerevisiae deletion strains, locus YIR030C, strain dcg1, hits give low values 1.01 | S. cerevisiae deletion strains, locus YJL095W, strain BCK1, hits give low values 0.889 | S. cerevisiae deletion strains, locus YJL134W, strain LCB3, hits give low values 0.996 | S. cerevisiae deletion strains, locus YJL168C, strain set2, hits give low values 1 | S. cerevisiae deletion strains, locus YJL187C, strain SWE1 (second series), hits give low values 0.99 | S. cerevisiae deletion strains, locus YJR043C, strain POL32, hits give low values 0.96 | [3] 0.99 | S. cerevisiae deletion strains, locus YKL009W, strain mrt4, hits give low values 0.999 | S. cerevisiae deletion strains, locus YKL068W, hits give low values 0.999 | S. cerevisiae deletion strains, locus YKL085W, strain MDH1 (second series), hits give low values 0.999 | S. cerevisiae deletion strains, locus YKL085W, strain MDH1, hits give low values 0.999 | S. cerevisiae deletion strains, locus YKL190W, strain CNB1, hits give low values 0.99 | S. cerevisiae deletion strains, locus YKR001C, strain vps1, hits give low values 0.967 | S. cerevisiae deletion strains, locus YLR039C, strain RIC1, hits give low values 1.3 | S. cerevisiae deletion strains, locus YLR058C, strain SHM2, hits give low values 0.985 | S. cerevisiae deletion strains, locus YLR102C, strain apc9, hits give low values 1.02 | S. cerevisiae deletion strains, locus YLR262C, strain YPT6, hits give low values 1.35 | S. cerevisiae deletion strains, locus YLR268W, strain sec22, hits give low values 0.986 | S. cerevisiae deletion strains, locus YLR330W, strain CHS5, hits give low values 0.996 | S. cerevisiae deletion strains, locus YLR342W, strain FKS1 (second series), hits give low values 0.921 | S. cerevisiae deletion strains, locus YLR371W, strain rom2, hits give low values 1.03 | S. cerevisiae deletion strains, locus YLR418C, strain cdc73, hits give low values 0.9 | S. cerevisiae deletion strains, locus YML016C, strain PPZ1, hits give low values 0.994 | S. cerevisiae deletion strains, locus YML032C, strain rad52, hits give low values 0.982 | S. cerevisiae deletion strains, locus YML124C, strain tub3, hits give low values 1.01 | S. cerevisiae deletion strains, locus YMR078C, strain ctf18, hits give low values 1.01 | S. cerevisiae deletion strains, locus YMR223W, strain ubp8, hits give low values 0.963 | [4] 0.973 | [5] 1.01 | S. cerevisiae deletion strains, locus YNL067W, strain RPL9B, hits give low values 0.99 | S. cerevisiae deletion strains, locus YNL153C, strain GIM3, hits give low values 0.98 | S. cerevisiae deletion strains, locus YNL233W, strain BNI4, hits give low values 0.951 | S. cerevisiae deletion strains, locus YNL250W, strain rad50, hits give low values 1.01 | S. cerevisiae deletion strains, locus YNL271C, strain bni1, hits give low values 1.01 | S. cerevisiae deletion strains, locus YNL298W, strain CLA4, hits give low values 1.01 | S. cerevisiae deletion strains, locus YNL307C, strain MCK1, hits give low values 0.996 | S. cerevisiae deletion strains, locus YNR052C, strain pop2, hits give low values 1 | S. cerevisiae deletion strains, locus YOL006C, strain TOP1, hits give low values 0.852 | S. cerevisiae deletion strains, locus YOL012C, strain htz1 0.881 | S. cerevisiae deletion strains, locus YOL147C, strain pex11, hits give low values 1.01 | S. cerevisiae deletion strains, locus YOR061W, strain CKA2, hits give low values 0.999 | S. cerevisiae deletion strains, locus YOR069W, strain VPS5, hits give low values 0.996 | S. cerevisiae deletion strains, locus YOR136W, strain idh2, hits give low values 1 | S. cerevisiae deletion strains, locus YOR144C, strain elg1, hits give low values 1.01 | S. cerevisiae deletion strains, locus YOR184W, strain ser1, hits give low values 1.01 | S. cerevisiae deletion strains, locus YOR316C, strain cot1, hits give low values 1.02 | S. cerevisiae deletion strains, locus YPL055C, strain LGE1, hits give low values 0.949 | S. cerevisiae deletion strains, locus YPR119W, strain clb2, hits give low values 1.01 | S. cerevisiae deletion strains, locus YPR141C, strain kar3, hits give low values 1.01 | S. cerevisiae deletion strains, locus YPR163C, strain tif3, hits give low values 1 | S. cerevisiae deletion strains, locus YPR167C, strain met16, hits give low values 1.02 | S. cerevisiae deletion strains, strain wtn01, hits give low values 0.99 | S. cerevisiae strains, strain wild type, hits give low values 0.991

CCN(CC)C(C)C(=O)N1c2ccccc2Sc2ccccc21 (configuration not stated)
inactive: [1] 1 | S. cerevisiae deletion strains, locus YAL040C, strain CLN3, hits give low values 1.02 | S. cerevisiae deletion strains, locus YCL061C, strain MRC1 (second series), hits give low values 1.01 | S. cerevisiae deletion strains, locus YDR363W, strain ESC2, hits give low values 1 | S. cerevisiae deletion strains, locus YER002W, strain NOP16, hits give low values 1.02 | [2] 1.04 | [3] 1.07 | [4] 1.01 | [5] 0.999 | S. cerevisiae deletion strains, locus YNL128W, strain TEP1, hits give low values 0.997 | S. cerevisiae deletion strains, locus YNL175C, strain NOP13, hits give low values 1.04 | S. cerevisiae deletion strains, locus YNL197C, strain WHI3, hits give low values 1.03 | S. cerevisiae deletion strains, locus YNL224C, strain SQS1, hits give low values 1.02 | S. cerevisiae deletion strains, locus YOR083W, strain WHI5 (second series), hits give low values 1.02 | S. cerevisiae deletion strains, locus YPL241C, strain CIN2, hits give low values 1.01
